PubChem BioAssay (Tox21)
Unmarked numbers belong to inactive results. Inconclusive results are not listed. Where a call stands in place of a potency, no number is given. Calls of active or inactive are those of the source. Unless noted, the call rests on the fitted dose curve; in most records, active means well fitted curve in the direction sought with a large enough effect in the repeat runs; inconclusive means weak or mixed curves; inactive means flat fitted curve, though single readings scatter.

Tested on: not listed separately
Test: qHTS assay to test for compound auto fluorescence at 535 nm (green) in HepG2 cell free culture (AID 720686)
Details: Cell-free medium, green autofluorescence 485/535 nm; series mostly up to 91.3 µM; fluorescence, % of fluorescein control: at the top concentration

| SMILES | outcome | fluorescence, % of fluorescein control [%] |
| --- | --- | --- |
| CC(=O)OC1CC(C)OC(C)O1 (stereo not drawn) | inactive |  |
| CCc1ccccc1CC | inactive |  |
| C=C(C)[C@H]1CC=C(C)C(=O)C1 | inactive |  |
| CCNc1cccc(C)c1 | inactive |  |
| CC(=O)Oc1ccc(C)cc1 | inactive |  |
| CC(C)(Oc1ccc(CCNC(=O)c2ccc(Cl)cc2)cc1)C(=O)O | inactive |  |
| O=c1[nH]cnc2[nH]ncc12 | inactive |  |
| O=S(=O)(O)c1ccccc1 | inactive |  |
| O=C(O)Cn1c(=O)n(Cc2ccc(Br)cc2F)c(=O)c2ccc(Cl)cc21 |  | 0.0411 |
| CC(=O)OCc1ccco1 | inactive |  |
| N#Cc1ccccc1 | inactive |  |
| CC(=O)OCc1ccccc1 | inactive |  |
| COc1ccc(N)c(C)c1 | inactive |  |
| O=C(O)c1ccc(C(=O)O)c(C(=O)O)c1 | inactive |  |
| CC(C)CC(C)O (stereo not drawn) | inactive |  |
| CCCCCCCCCCO | inactive |  |
| N[C@H](Cc1c[nH]c2ccccc12)C(=O)O | inactive |  |
| COC(=O)CCCC(=O)OC | inactive |  |
| CCNc1ccccc1 | inactive |  |

| SMILES | outcome | fluorescence, % of fluorescein control [%] |
| --- | --- | --- |
| CC(C)(C#N)c1cc(Cn2cncn2)cc(C(C)(C)C#N)c1 | inactive |  |
| O=S(=O)(O)c1ccc(N=Nc2c(O)ccc3cc(S(=O)(=O)O)ccc23)cc1 | inactive |  |
| CC1(C)NC(=O)NC1=O | inactive |  |
| CCO[Si](CCC#N)(OCC)OCC | inactive |  |
| CC(C)=CCl | inactive |  |
| CN(C)CCOC(=O)COc1ccc(Cl)cc1 | inactive |  |
| CC(O)CC(C)(C)O (stereo not drawn) | inactive |  |
| Nc1ccc(Cl)c(N)c1 | inactive |  |
| OC1C(O)C(O)C(O)C(O)C1O (stereo not drawn) | inactive |  |
| COc1cc(OC)c(C(=O)CCCN2CCCC2)c(OC)c1 | inactive |  |
| CC(=O)OCCOC(C)=O | inactive |  |
| C[C@]12CCC(=O)C=C1CC[C@@H]1[C@@H]2[C@@H](O)C[C@@]2(C)[C@H]1CC[C@]2(O)C(=O)CO | inactive |  |
| CC(C)c1cccc(C(C)C)c1 | inactive |  |
| O=[N+]([O-])c1ccc2nc[nH]c2c1 | inactive |  |
| COc1ccc(C)cc1N | inactive |  |
| COc1ccc(CCC(C)=O)cc1 |  | 0.0469 |
| CCCCCC(=O)O | inactive |  |
| OCc1cccc(Oc2ccccc2)c1 | inactive |  |
| CC(C)CCCCCCCOC(=O)CCCCC(=O)OCCCCCCCC(C)C | inactive |  |

Tested on: not listed separately
Test: qHTS assay to test for compound auto fluorescence at 460 nm (blue) in HepG2 cells (AID 720687)
Details: autofluorescence 405/460 nm, 1 h; series mostly up to 91.3 µM; fluorescence, % of fluorescent control: at the top concentration
In short: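 Cells (2,000/well in MEM with 10% FBS) attached overnight at 37 C, then were exposed to compound or DMSO for 1 hr at 37 C, 5% CO2. Fluorescence read at Ex/Em 405/460 nm, expressed as triamterene-equivalent signal.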

| SMILES | outcome | fluorescence, % of fluorescent control [%] |
| --- | --- | --- |
| CCc1ccccc1CC | inactive |  |
| C=C(C)[C@H]1CC=C(C)C(=O)C1 | inactive |  |
| CCNc1cccc(C)c1 | inactive |  |
| O=c1[nH]cnc2[nH]ncc12 | inactive |  |
| O=S(=O)(O)c1ccccc1 | inactive |  |
| O=C(O)Cn1c(=O)n(Cc2ccc(Br)cc2F)c(=O)c2ccc(Cl)cc21 |  | -0.121 |
| N#Cc1ccccc1 | inactive |  |
| O=C(O)c1ccc(C(=O)O)c(C(=O)O)c1 | inactive |  |
| CC(C)CC(C)O (stereo not drawn) | inactive |  |
| CCCCCCCCCCO | inactive |  |
| O=S(=O)(O)c1ccc(N=Nc2c(O)ccc3cc(S(=O)(=O)O)ccc23)cc1 | inactive |  |
| CN(C)CCOC(=O)COc1ccc(Cl)cc1 | inactive |  |
| CC(O)CC(C)(C)O (stereo not drawn) | inactive |  |
| Nc1ccc(Cl)c(N)c1 | inactive |  |
| OC1C(O)C(O)C(O)C(O)C1O (stereo not drawn) | inactive |  |
| COc1cc(OC)c(C(=O)CCCN2CCCC2)c(OC)c1 | inactive |  |
| CC(=O)OCCOC(C)=O | inactive |  |
| C[C@]12CCC(=O)C=C1CC[C@@H]1[C@@H]2[C@@H](O)C[C@@]2(C)[C@H]1CC[C@]2(O)C(=O)CO | inactive |  |
| CC(C)c1cccc(C(C)C)c1 | inactive |  |
| COc1ccc(CCC(C)=O)cc1 |  | -0.01 |
| CCCCCC(=O)O | inactive |  |
| OCc1cccc(Oc2ccccc2)c1 | inactive |  |
| CC(C)CCCCCCCOC(=O)CCCCC(=O)OCCCCCCCC(C)C | inactive |  |

Molecular target: Glucocorticoid receptor (Homo sapiens) (UniProt P04150)
Sequence (P04150 whole entry, looked up): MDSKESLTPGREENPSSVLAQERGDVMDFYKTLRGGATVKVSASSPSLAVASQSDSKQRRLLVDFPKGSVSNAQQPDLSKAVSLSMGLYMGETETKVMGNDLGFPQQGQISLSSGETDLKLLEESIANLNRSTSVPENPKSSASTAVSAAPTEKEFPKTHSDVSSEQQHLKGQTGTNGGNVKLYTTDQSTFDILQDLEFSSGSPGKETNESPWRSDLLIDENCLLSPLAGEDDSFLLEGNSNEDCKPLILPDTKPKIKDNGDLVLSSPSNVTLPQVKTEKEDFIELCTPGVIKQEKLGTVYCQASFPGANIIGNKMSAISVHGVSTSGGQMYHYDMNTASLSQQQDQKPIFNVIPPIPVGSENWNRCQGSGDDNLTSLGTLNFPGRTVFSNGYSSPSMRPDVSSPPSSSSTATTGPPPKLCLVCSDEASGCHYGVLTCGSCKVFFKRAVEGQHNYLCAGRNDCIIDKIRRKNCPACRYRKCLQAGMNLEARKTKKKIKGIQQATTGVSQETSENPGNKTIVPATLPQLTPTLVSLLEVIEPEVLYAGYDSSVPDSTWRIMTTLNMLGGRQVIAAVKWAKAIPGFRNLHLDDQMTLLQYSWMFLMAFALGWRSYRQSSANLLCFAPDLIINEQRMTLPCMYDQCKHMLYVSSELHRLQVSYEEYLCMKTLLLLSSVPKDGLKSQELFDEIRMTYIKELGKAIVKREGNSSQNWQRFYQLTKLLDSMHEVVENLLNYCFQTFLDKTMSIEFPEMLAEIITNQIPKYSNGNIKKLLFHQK
Test: qHTS assay to identify small molecule agonists of the glucocorticoid receptor (GR) signaling pathway (AID 720691; active means well fitted activation curve with a large enough effect in the signal ratio in the repeat runs, not every such curve was filed as active; the % refers to the signal ratio)
Details: GR-bla HeLa, beta-lactamase reporter ratio, 18 h; series mostly up to 62.4 µM; activation: at the top concentration
In short: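 HeLa GR-bla reporter line; cells pre-incubated 4 h, compound in DMSO 18 h at 37 C; LiveBLAzer B/G FRET substrate 2 h RT; fluorescence intensity read-out.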

| SMILES | outcome |
| --- | --- |
| CCc1ccccc1CC | inactive |
| O=C(O)c1ccc(C(=O)O)c(C(=O)O)c1 | inactive |
| CCCCCCCCCCO | inactive |
| N[C@H](Cc1c[nH]c2ccccc12)C(=O)O | inactive |
| COC(=O)CCCC(=O)OC | inactive |
| CC(C)(C#N)c1cc(Cn2cncn2)cc(C(C)(C)C#N)c1 | inactive |
| O=S(=O)(O)c1ccc(N=Nc2c(O)ccc3cc(S(=O)(=O)O)ccc23)cc1 | inactive |
| CC1(C)NC(=O)NC1=O | inactive |
| CN(C)CCOC(=O)COc1ccc(Cl)cc1 | inactive |
| COc1cc(OC)c(C(=O)CCCN2CCCC2)c(OC)c1 | inactive |
| CC(C)c1cccc(C(C)C)c1 | inactive |
| COc1ccc(C)cc1N | inactive |
| CC(C)CCCCCCCOC(=O)CCCCC(=O)OCCCCCCCC(C)C | inactive |

Molecular target: Glucocorticoid receptor (Homo sapiens) (UniProt P04150)
Test: qHTS assay to identify small molecule antagonists of the glucocorticoid receptor (GR) signaling pathway (AID 720692; active means well fitted inhibition curve with a large enough effect in the signal ratio in the repeat runs, not every such curve was filed as active; the % refers to the signal ratio)
Details: GR-bla HeLa, beta-lactamase FRET ratio, dexamethasone-stimulated, 18 h; series mostly up to 58.5 µM; activity change, negative = inhibition: at the top concentration
In short: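 Read-out: beta-lactamase FRET substrate fluorescence, 2 h at room temperature, in HeLa cells stably carrying a GRE-driven bla reporter. Compounds were co-incubated with 5 nM dexamethasone agonist (final) for 18 h at 37 C.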

| SMILES | Potency | activity change, negative = inhibition |
| --- | --- | --- |
| CC(=O)OC1CC(C)OC(C)O1 (stereo not drawn) | inactive |  |
| CCc1ccccc1CC | inactive |  |
| C=C(C)[C@H]1CC=C(C)C(=O)C1 | inactive |  |
| CC(=O)Oc1ccc(C)cc1 | inactive |  |
| CC(C)(Oc1ccc(CCNC(=O)c2ccc(Cl)cc2)cc1)C(=O)O |  | 12.9% [at 27 µM] |
| O=c1[nH]cnc2[nH]ncc12 | inactive |  |
| O=S(=O)(O)c1ccccc1 | inactive |  |
| N#Cc1ccccc1 |  | 4.49% |
| CC(=O)OCc1ccccc1 | inactive |  |
| O=C(O)c1ccc(C(=O)O)c(C(=O)O)c1 | inactive |  |
| CCCCCCCCCCO | inactive |  |
| COC(=O)CCCC(=O)OC |  | 0.0709% |
| CC(C)(C#N)c1cc(Cn2cncn2)cc(C(C)(C)C#N)c1 | inactive |  |
| O=S(=O)(O)c1ccc(N=Nc2c(O)ccc3cc(S(=O)(=O)O)ccc23)cc1 |  | -3.52% [at 78.9 µM] |
| CC1(C)NC(=O)NC1=O |  | 9.9% [at 78.9 µM] |
| CCO[Si](CCC#N)(OCC)OCC |  | 9.37% [at 78.9 µM] |
| CC(C)=CCl | inactive |  |
| CN(C)CCOC(=O)COc1ccc(Cl)cc1 | inactive |  |
| CC(O)CC(C)(C)O (stereo not drawn) | inactive |  |
| COc1cc(OC)c(C(=O)CCCN2CCCC2)c(OC)c1 |  | 10.7% [at 27 µM] |
| CC(=O)OCCOC(C)=O |  | 0.0709% |
| CC(C)c1cccc(C(C)C)c1 |  | 0.133% [at 78.9 µM] |
| COc1ccc(C)cc1N | inactive |  |
| CC(C)CCCCCCCOC(=O)CCCCC(=O)OCCCCCCCC(C)C | inactive |  |
